# Source: PubChem BioAssay AID493201 (National Center for Advancing Translational Sciences (NCATS), 2011)
# Results filed as inconclusive are left out. A call without a number means that no potency is given here. Activity calls are given as the source filed them. The call rests on the fitted dose curve; in most records, active means well fitted activation curve with a large enough effect; inconclusive means small, poorly fitted or top-dose-only effect; inactive means no such curve, though single readings can be large or run the other way.
# Assay: qHTS Assay for Identifying a Potential Treatment of Ataxia-Telangiectasia: Secondary assay (no NCS) hit validation;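 further: phosphorylated KAP1 signal as a proxy for ATM-like kinase activity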
# Conditions: A-T patient fibroblasts, AlphaLISA, no DNA damage added, 90 min; series mostly up to 76.9 µM
# Procedure, shortened: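 hTERT-immortalized A-T patient fibroblasts (F2112), 500 cells/well, exposed to compounds at up to 76.7 uM final without NCS at 37C. KAP-1 phosphorylation measured by AlphaLISA after lysis and 6 h detection at 25C.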
# Potency means the concentration at half of the fitted maximal effect.
row,SMILES,Potency
1,CCCCCCCCCn1ccc(=N)cc1,inactive
2,O=C(CNCc1cccs1)Nc1cc(S(=O)(=O)N2CCCC2)ccc1Cl,inactive
3,O=C1/C(=C/c2ccc(N3CCOCC3)o2)SC(=Nc2ccccc2)N1CCc1c[nH]c2ccccc12,inactive
4,CC1=C/C(=C\C=C(C#N)C#N)N(C)c2ccccc21,inactive
5,COc1ccc(C2NC(=S)NC3=C2N2CCC3CC2)cc1 (stereo not given),1.16 µM (active)
6,CC(C)c1ccc(-c2cc(C(=O)N3CCOCC3)c3cc(Br)ccc3n2)cc1,inactive
7,COc1cc(CCC(C)NCc2ccccc2)ccc1O (stereo not given),inactive
8,CC(=O)Nc1ccc(S(=O)(=O)NCC2(N3CCOCC3)CCCCC2)cc1,inactive
9,N#C/C(=C/c1ccc(F)cc1)C(N)=S,inactive
10,CCOc1cccc(/C=C/c2ccc3cccc(O)c3n2)c1OC,inactive
11,Cc1ccc(-c2noc(CCC(=O)NC3CCN(Cc4ccccc4)CC3)n2)cc1,inactive
12,CCOC(=O)c1c(CSc2ccsc2)n(C)c2cc(Br)c(O)c(CN(C)C)c12,26 µM (active)
13,CCn1c2ccccc2c2c3ncc4cccn4c3ccc21,36.8 µM (active)
14,CNC(=S)N(CCc1c(C)[nH]c2ccc(Cl)cc12)Cc1cccnc1,inactive
15,Cc1ccc(OC(=O)c2cc(C)nn2C(C)(C)C)cc1,inactive
